Measured values published in the antibiotic and cytotoxicity screens of Wong et al. (2023).
In all, about 39,000 compounds went through this assay and about 1,500 (3.8%) were called active. What follows is part of a selection rich in actives, with near analogues and random picks from the rest.

Tested on: HSkMC (human skeletal muscle cells)
Assay: cytotoxicity call (relative viability < 0.9)
Conditions: 10 µM

SMILES	cytotoxicity call
CCNC(=O)[C@H]1O[C@H](n2cnc3c(N)ncnc32)[C@@H](O)[C@@H]1O	inactive
CC(=O)O[C@H]1C(=O)[C@]2(C)[C@@H](O)C[C@H]3OC[C@@]3(OC(C)=O)[C@@H]2[C@H](OC(=O)c2ccccc2)[C@]2(O)C[C@H](O)C(C)=C1C2(C)C	inactive
CC(C)(C)OC(=O)N[C@H]1[C@@H]2CNC[C@@H]21	inactive
CC[n+]1c(-c2ccccc2)c2cc(N)ccc2c2ccc(N)cc21.[Br-]	inactive
CCCCCCCCCCCCCC(=O)O[C@@H]1[C@@H](C)[C@@]2(O)[C@@H](C=C(CO)C[C@]3(O)C(=O)C(C)=C[C@@H]23)[C@@H]2C(C)(C)[C@]12OC(C)=O	active
CC1=C[C@H]2O[C@@H]3[C@H](O)[C@@H](O[C@H]4O[C@H](CO)[C@@H](O)[C@H](O)[C@H]4O)[C@](C)([C@@]2(CO)CC1)[C@]31CO1	active
CC(C)C[C@@H](NC(=O)[C@H](Cc1ccccc1)NC(=O)CNC(=O)[C@@H](C)NC(=O)[C@@H](N)Cc1ccc(O)cc1)C(=O)O	inactive
CCCCCC1C(=O)OC(C)C(NC(=O)c2cccc(NC=O)c2O)C(=O)OC(C)C1OC(=O)CC(C)C (stereo not given) [ANTIMYCIN A (A1 shown) ]	inactive
[N-]=[N+]=NCc1ccccc1C[C@@]1(C(=O)NCCN2CCOCC2)N=C(c2ccc(OCCCO)cc2)O[C@@H]1c1ccccc1N=[N+]=[N-]	inactive
COC(=O)[C@H]1CNC(=O)C1	inactive
CC(=O)OCC1=C(C(=O)[O-])N2C(=O)C(NC(=O)CCCC(N)C(=O)[O-])C2SC1.[Zn+2] (stereo not given)	inactive
COc1cc2c(cc1OC)C1C(=O)c3ccc4oc(C(C)C)cc4c3OC1CO2 (stereo not given)	inactive
O=[As]O[As]=O (stereo not given)	inactive
CC(=O)[C@]12[C@@H]3CC=C[C@H]1N2CC3 (stereo not given in full)	inactive
CO[C@@H]1C[C@@H](C[C@H]2CC[C@H](C)[C@H]([C@@H](C)C(=O)O)O2)O[C@]2(O[C@](C)([C@H]3CC[C@@](C)([C@H]4O[C@@H]([C@H]5O[C@@](O)(CO)[C@H](C)C[C@@H]5C)C[C@@H]4C)O3)C[C@H]2C)[C@@H]1C	active
COc1cc(C=O)cc(OC)c1OC	inactive
Cc1ncc(CNC(=O)N(CCCl)N=O)c(N)n1.Cl	inactive
O=C(Cc1ccccc1)c1ccccc1	inactive
CCC1(O)C(=O)OCc2c1cc1n(c2=O)Cc2cc3ccccc3nc2-1 (stereo not given)	inactive
C[C@@H]1CN([C@H](C)CO)C(=O)CCCn2nncc2CO[C@@H]1CN(C)C(=O)Oc1cccc2ccccc12	inactive
O=c1[nH]c2cc(N3CCNCC3)ccc2o1	inactive
CC(=O)O[C@H]1C[C@@H]2CC[C@@H]3[C@H](CC[C@@]4(C)[C@H]3C[C@H]([N+]3(C)CCCCC3)[C@@H]4OC(C)=O)[C@@]2(C)C[C@@H]1[N+]1(C)CCCCC1	inactive

SMILES	cytotoxicity call
C=CCN1C(=O)NC(=O)/C(=C/c2ccco2)C1=O	active
Cc1cc(OC(=O)N(C)C)cc(=O)n1C	inactive
COc1cc(CCN)ccc1O	inactive
Nc1ccc(-c2ccc(N)cc2)cc1	inactive
CN1C[C@@H](NC(=O)C2CC2)[C@H]2OCCC[C@H]21	inactive
CN1CCC2(C)c3cc(O)ccc3N(C)C12.O=C(O)C=CC(=O)O (stereo not given)	inactive
C=CCC1(O)CCC2C3CCC4=CCCCC4C3CCC21C (stereo not given)	active
CC1=CC(=O)c2c(O)cccc2C1=O	active
CCN1C[C@]2(OC(=O)c3ccccc3NC(C)=O)CC[C@H](OC)[C@@]34[C@@H]2C[C@@H]([C@@H]13)[C@@]1(O)C[C@H](OC)[C@H]2C[C@@H]4[C@]1(O)[C@H]2OC	inactive
[N-]=[N+]=NCc1ccccc1C[C@]1(C(=O)NCCN2CCOCC2)N=C(c2ccc(OCCCO)cc2)O[C@H]1c1ccccc1N=[N+]=[N-]	inactive
NC[C@H]1CCCc2ccc(Cl)cc21	inactive
CC(C)(O)/C=C/C(=O)[C@](C)(O)[C@H]1[C@H](O)C[C@@]2(C)[C@H]3CC=C4[C@@H](CC(=O)C(=O)C4(C)C)[C@]3(C)C(=O)C[C@]12C	active
C[C@]12CC[C@]3(C)OC[C@](CO)(CO1)N23	inactive
O=C1CO[C@H]2CNC[C@@H]2N1CC1CCCC1	inactive
COC(=O)[C@@H](N)CCCNC(N)=N[N+](=O)[O-]	inactive
O=C1CCN(C(=O)C2CCC2)CC1	inactive
Cc1nn[nH]n1	inactive
Cc1cc(O)c2c(=O)c3c(O)cc(O)c4c5c(O)cc(O)c6c(=O)c7c(O)cc(C)c8c1c2c(c34)c(c78)c65	active
CO[C@@H]1C=C[C@@H]2[C@H]1N2CCCO (stereo not given in full)	inactive
CC(=O)O[C@H]1C[C@H](O[C@H]2[C@@H](O)C[C@H](O[C@H]3[C@@H](O)C[C@H](O[C@H]4CC[C@@]5(C)[C@@H](CC[C@H]6[C@@H]5C[C@@H](O)[C@]5(C)[C@@H](C7=CC(=O)OC7)CC[C@]65O)C4)O[C@@H]3C)O[C@@H]2C)O[C@H](C)[C@H]1O[C@@H]1O[C@H](CO)[C@@H](O)[C@H](O)[C@H]1O	active
COc1ccc(OC(=O)N(C)C[C@H]2OCc3ccccc3-c3c(n(C)c4ccccc34)C(=O)N([C@@H](C)CO)C[C@H]2C)cc1	inactive
CCOC(=O)c1c(CN2CCN(Cc3ccccc3)CC2)n(Cc2ccccc2)c2cc(Br)c(O)cc12	active

SMILES	cytotoxicity call
Cc1ccc(OC(=O)N(C)C[C@@H]2OCc3ccccc3-c3c(n(C)c4ccccc34)C(=O)N([C@@H](C)CO)C[C@H]2C)cc1	inactive
Cc1ccc(OC(=O)N(C)C[C@@H]2OCc3ccccc3-c3c(n(C)c4ccccc34)C(=O)N([C@H](C)CO)C[C@@H]2C)cc1	inactive
CNC(=O)Oc1ccc2c(c1)C1(C)CCN(C)C1N2C.O=C(O)c1ccccc1O (stereo not given)	inactive
O=C(NC(=O)c1c(F)cccc1F)Nc1cc(Cl)c(OC(F)(F)C(F)C(F)(F)F)cc1Cl (stereo not given)	inactive
CCCCC(=O)N1CC[C@H]2CNC[C@H]21	inactive
CCC(=O)CCCCC[C@@H]1NC(=O)[C@H]2CCCCN2C(=O)[C@H]([C@@H](C)CC)NC(=O)[C@H](Cc2cn(OC)c3ccccc23)NC1=O	active
O.O.O.O=C([O-])C1[O][Sb]2[O]C(=O)C([O]2)C(C(=O)[O-])[O][Sb]2[O]C(=O)C1[O]2.[K+].[K+] (stereo not given)	inactive
O=C(NC(O)C(Cl)(Cl)Cl)NC(O)C(Cl)(Cl)Cl (stereo not given)	inactive
OCC1CCCN2CCCCC12 (stereo not given)	inactive
C=C(C)[C@H]1O[C@H]2CC[C@@]3(C)[C@@](O)(CC[C@H]4[C@@H]5OC(C)(C)[C@H]6C[C@@H]7C(=C)Cc8c(Cl)cc9[nH]c(c5c9c8[C@@]76O)[C@@]43C)[C@]23O[C@@H]3[C@H]1O	inactive
CCOC1OC2OC3(C)CCC4C(C)CCC(C1C)C24OO3 (stereo not given)	inactive
C[C@@]12C(=O)OC(=O)[C@]1(C)[C@H]1CC[C@@H]2O1	active
COC(=O)C[C@@H]1CC[C@H]2NC[C@@H](O)COC[C@@H]2O1	inactive
O=C(O)CC[C@@H](CP(=O)(O)O)C(=O)O	inactive
CC(C)c1ccc2[nH]c(=O)c(CCN)cc2c1	inactive
CC(=O)O[C@H]1C[C@@H](OC(C)=O)C(C)(C)[C@@H]2C[C@@H](OC(C)=O)[C@]3(C)[C@H](CC[C@@]4(C)[C@H](c5ccoc5)C[C@H]5O[C@@]534)[C@@]12C	inactive
CCOC(=O)c1c(CN2CCN(c3ccccc3)CC2)n(Cc2ccccc2)c2cc(Br)c(O)cc12	active
CO[C@H]1[C@H]2CC[C@@H]1NC2	inactive
O=C(CBr)N1CC([N+](=O)[O-])([N+](=O)[O-])C1	inactive
NCC(=O)c1ccccc1	inactive
CCN1C(=O)/C(=C/c2ccc[nH]2)C(=O)NC1=S	inactive
COc1ccc2c(c1)C[C@H](N)C2	inactive

SMILES	cytotoxicity call
COc1cc([C@@H](O)CN)ccc1O	inactive
COCC(=O)N1C[C@@H]2c3ccccc3CN[C@@H]2C1	inactive
Cc1ccc(N2CCO[C@@H]3CNCC[C@H]3C2)nn1	inactive
CC(N)(Cc1ccccc1)c1ccccc1 (stereo not given)	inactive
C[N+]12CCC(CC1)C(OC(=O)C(O)(c1ccccc1)c1ccccc1)C2.[Br-] (stereo not given)	inactive
Cc1ncc(CNC(=O)N(CCCl)[NH2+][O-])c(N)n1	inactive
COc1ccc(OC(=O)N(C)C[C@@H]2OCc3ccccc3-c3c(n(C)c4ccccc34)C(=O)N([C@H](C)CO)C[C@H]2C)cc1	active
CN1CC[C@]2(CCCO2)C1	inactive
CO[C@H]1[C@@H](O)C[C@@H](O[C@H]2[C@@H](O)C[C@@H](O[C@H]3[C@@H](O)C[C@@H](O[C@H]4CC[C@@]5(C)[C@@H](CC[C@H]6[C@@H]5C[C@@H](O)[C@@]5(C)[C@H](C7=CC(=O)OC7)CC[C@@]65O)C4)O[C@@H]3C)O[C@@H]2C)O[C@@H]1C	active
O=C(O)C[C@@H]1CC[C@H]2NC[C@@H](O)COC[C@@H]2O1	inactive
O=C(NC(=O)c1c(F)cccc1F)Nc1ccc(Cl)cc1	inactive
COC(=O)C[C@H]1CC[C@H]2NC[C@H](O)COC[C@@H]2O1	inactive
COC(=O)C[C@H]1CC[C@@H]2NC[C@H](O)COC[C@H]2O1	inactive
C=C(C)C1C2OC(=O)C1C1(O)CC3OC34C(=O)OC2C14C (stereo not given)	inactive
CC(C)(C#N)O[C@@H]1O[C@H](CO)[C@@H](O)[C@H](O)[C@H]1O	inactive
CO[C@H]1[C@@H](O)[C@@H](C)O[C@H](O[C@H]2CC[C@@]3(C)[C@H]4CC[C@@]5(C)[C@@H](C6=CC(=O)OC6)CC[C@]5(O)[C@@H]4CC[C@]3(O)C2)[C@@H]1O	inactive
C[N+]1(C)CCCC(OC(=O)C(O)(c2ccccc2)c2ccccc2)C1.[Br-] (stereo not given)	inactive
COC(=O)[C@]1(Cc2ccccc2N=[N+]=[N-])N=C(c2ccc(OCCCO)cc2)O[C@@H]1c1ccccc1N=[N+]=[N-]	active
Cc1ccc(OC(=O)N(C)C[C@H]2OCc3ccccc3-c3c(n(C)c4ccccc34)C(=O)N([C@@H](C)CO)C[C@@H]2C)cc1	inactive
